Data as given in PubChem BioAssay AID1159580 (chemical genetic matrix, 2015).
“And” between values parts separate entries of the source, which are not always exact repeats. Equal values may be shown once. Among all 5,500 compounds or so, about 2,000 (36%) were called active. Not shown: some 18% with an inconclusive outcome. No stated cut-off is given here; in the data, active means normalized growth mostly below about 0.91 (no sharp cut-off); inconclusive means no clear call, values can overlap the other calls; inactive means mostly above about 0.92. The list shows a part of the results.

Assay: chemical genetic growth profiling, strain panel (AID 1159580);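 further: tested at 20 µM; growth read once vehicle control cultures reached saturation at 30 °C; 1 = growth at the plate median or of vehicle wells; lower values mean less growth of the strain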
Conditions: S. cerevisiae deletion strains, growth OD

Measured: normalized growth

ClC1C(Cl)C(Cl)C(Cl)C(Cl)C1Cl (stereo unspecified)
inactive: locus YAL013W, strain DEP1, hits give low values 0.981 | locus YAL021C, strain ccr4, hits give low values 0.997 | locus YAL026C, strain drs2, hits give low values 0.988 | locus YAL030W, strain snc1, hits give low values 0.98 | locus YBL061C, strain skt5, hits give low values 0.965 | locus YBR021W, strain FUR4, hits give low values 0.985 | locus YBR023C, strain chs3, hits give low values 0.965 | locus YBR171W, strain sec66, hits give low values 0.956 | locus YBR229C, strain ROT2, hits give low values 0.962 | locus YBR231C, strain swc5, hits give low values 0.913 | locus YBR279W, strain paf1, hits give low values 0.971 | locus YCL011C, strain gbp2, hits give low values 0.931 | locus YCL069W, strain vba3, hits give low values 0.986 | locus YCR088W, strain abp1, hits give low values 0.965 | locus YDL005C, strain med2, hits give low values 1.01 | locus YDL035C, strain GPR1, hits give low values 0.976 | locus YDL040C, strain nat1, hits give low values 0.986 | locus YDL074C, strain BRE1, hits give low values 0.939 | locus YDL101C, strain DUN1, hits give low values 0.964 | locus YDL134C, strain PPH21, hits give low values 0.963 | locus YDL185W, strain tfp1, hits give low values 0.926 | locus YDL192W, strain arf1, hits give low values 0.942 | locus YDR001C, strain nth1, hits give low values 0.964 | locus YDR069C, strain doa4, hits give low values 0.989 | locus YDR101C, strain arx1, hits give low values 0.956 | locus YDR150W, strain NUM1, hits give low values 0.942 | locus YDR162C, strain NBP2, hits give low values 0.969 | locus YDR195W, strain ref2 1.07 | locus YDR297W, strain sur2, hits give low values 0.97 | locus YDR318W, strain mcm21, hits give low values 0.926 | locus YDR334W, strain swr1, hits give low values 0.976 | locus YDR335W, strain msn5, hits give low values 1 | locus YDR388W, hits give low values 0.935 | locus YDR502C, strain sam2, hits give low values 0.937 | locus YEL003W, strain gim4, hits give low values 0.982 | locus YEL037C, strain rad23, hits give low values 0.973 | locus YEL061C, strain CIN8 (second series), hits give low values 0.99 | locus YEL061C, strain CIN8, hits give low values 0.953 | locus YER015W, strain faa2, hits give low values 0.982 | locus YER016W, strain bim1, hits give low values 0.98 | locus YER110C, hits give low values 0.935 | locus YER111C, strain swi4, hits give low values 0.933 | locus YER155C, strain BEM2, hits give low values 0.959 | locus YFR010W, strain ubp6, hits give low values 0.983 | locus YGL078C, strain dbp3, hits give low values 0.933 | locus YGL086W, strain mad1, hits give low values 0.933 | locus YGL167C, strain pmr1, hits give low values 0.974 | locus YGL173C, strain kem1, hits give low values 0.96 | locus YGL227W, strain vid30, hits give low values 0.954 | locus YGL248W, strain PDE1, hits give low values 0.954 | locus YGL253W, strain hxk2, hits give low values 0.976 | locus YGR078C, strain PAC10, hits give low values 0.954 | locus YGR135W, strain pre9, hits give low values 0.947 | locus YGR229C, strain SMI1, hits give low values 0.954 | locus YGR252W, strain gcn5, hits give low values 1.12 | locus YHR013C, strain ard1, hits give low values 0.866 | locus YHR027C, strain rpn1, hits give low values 0.988 | locus YHR030C, strain SLT2, hits give low values 0.945 and 0.982 | locus YHR079C, strain IRE1 (second series), hits give low values 0.927 | locus YHR079C, strain IRE1, hits give low values 0.985 | locus YHR129C, strain ARP1, hits give low values 0.958 | locus YHR200W, strain rpn10, hits give low values 0.922 | locus YIL066C, strain RNR3, hits give low values 0.955 | locus YIL073C, strain SPO22, hits give low values 0.906 | locus YIR030C, strain dcg1, hits give low values 0.945 | locus YJL092W, strain hpr5, hits give low values 0.95 | locus YJL095W, strain BCK1 (second series), hits give low values 0.931 | locus YJL095W, strain BCK1, hits give low values 0.871 and 0.984 | locus YJL115W, strain asf1, hits give low values 1.01 | locus YJL134W, strain LCB3, hits give low values 0.955 | locus YJL154C, strain vps35, hits give low values 0.982 | locus YJL164C, strain tpk1, hits give low values 0.925 | locus YJL168C, strain set2, hits give low values 0.943 | locus YJL187C, strain SWE1 (second series), hits give low values 0.959 | locus YJR043C, strain POL32, hits give low values 0.965 | locus YJR066W, strain TOR1, hits give low values 0.939
active: locus YBR009C, strain hhf1, hits give low values 0.831 | locus YCL016C, strain dcc1, hits give low values 0.898 | locus YCL029C, strain bik1, hits give low values 0.906 | locus YCL061C, strain MRC1, hits give low values 0.894 | locus YDR137W, strain rgp1, hits give low values 0.606 | locus YDR159W, strain sac3, hits give low values 0.703 | locus YDR392W, strain spt3, hits give low values 0.295 | locus YER155C, strain BEM2 (second series), hits give low values 0.306 | locus YER167W, strain BCK2, hits give low values 0.84 | locus YGL240W, strain doc1, hits give low values 0.774 | locus YHR094C, strain hxt1, hits give low values 0.923 | locus YHR142W, strain chs7, hits give low values 0.805 | locus YIL125W, strain kgd1, hits give low values 0.906 | locus YJL129C, strain trk1, hits give low values 0.783 | locus YJL166W, strain qcr8, hits give low values 0.728
